# Assay outcomes (PubChem BioAssay)
# Pf Dd2 growth – blocks in vitro growth of P. falciparum Dd2; Potency, µM (top dose mostly 28.9 µM), for inactives: at the highest dose activity, negative = inhibition, usual class: inhibitors; 4.3% of 120,000 active; P. falciparum Dd2 growth, SYBR Green, 72 h; active means well fitted inhibition curve with a large enough effect;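 further: plate controls were DMSO vehicle for no effect and reference drug for full effect; nearly all actives have a fitted effect of over 65% in size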
#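 Infected erythrocytes (Dd2, 0.3% parasitemia, 2.5% hematocrit final) are added to compound in RPMI-1640/Albumax II medium, grown 72 h at 37C in low oxygen, then lysed with saponin/Triton-X containing SYBR Green and read by fluorescence.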
# * hit, by the source's call; i = inactive; [ ] = dose if it differs, or a comment. The sample as a whole holds a higher share of hits than the screen did. Potency means the concentration at half of the fitted maximal effect.
SMILES,Pf Dd2 growth
Cc1ccc(S(=O)(=O)Nc2ccc(C)n(CC(=O)NCc3ccccc3)c2=O)cc1,6%
CC[C@H]1CN(C(=O)C2CC2)CC[C@H]1CC(=O)NCc1ccccc1,15%[44.1 µM]
COCCNC(=O)C[C@@H]1c2nc(NC(=O)c3ccco3)sc2C[C@@H]2[C@](C)(CO)[C@H](O)CC[C@]21C,i
COC(=O)c1cc(NC(=O)c2cc3sccc3n2Cc2ccc(Cl)cc2)cc(C(=O)OC)c1,11µM*
C#CCNC(=O)C[C@@H]1c2nc(NC(=O)c3ccc(F)cc3)sc2C[C@@H]2[C@](C)(CO)[C@H](O)CC[C@]21C,-13%
O=C(CNC(=O)c1cnccn1)NC1CCCc2c1[nH]c1c(Cl)cccc21 (stereo not given),-6%
Cc1cnc(C(=O)N2CC(N(C)Cc3cccnc3)C2)cn1,1%
COc1ccc(-c2nc3nc(C)cc(Nc4cccc(C(F)(F)F)c4)n3n2)cc1,6%
CCOc1ccccc1NC(=O)c1c(NC(=O)Cc2ccccc2)sc2c1CCCC2,25%
O=C1[C@@H]2C[C@@H](CN2C2COC2)Oc2ccccc2N1Cc1ccc(OC(F)(F)F)cc1,i
O=C(c1ccccc1)N1C[C@@H](F)[C@@H](OCc2nc3ccc(C(F)(F)F)cc3[nH]2)C1,i
Fc1ccc(-c2nc3nccc(-c4ccsc4)n3n2)cc1Cl,-7%
CC(NC(=O)c1cc(S(N)(=O)=O)ccc1F)c1ccc2c(c1)OCCCO2 (stereo not given),-4%
Cc1cc(C)nc(-n2nc(C)c3c2N(C)C(=O)CC3c2ccc(Cl)cc2)n1 (stereo not given),11%
O=C(NC1CCCCCCC1)C1CCCN(C2CCN(Cc3ccncc3)CC2)C1 (stereo not given),13µM*
Cc1ccc(-n2c(C3CCN(C(=O)c4ccc5c(c4)OCO5)CC3)n[nH]c2=O)cc1,-24%
O=C(NC[C@H]1O[C@@H](CC(=O)N2CCN(c3ccccc3)CC2)[C@H](O)[C@@H]1O)c1ccc(F)c(Cl)c1,17%
COc1ccccc1CCC(=O)NC1CCc2nn(CC3CC3)c(=O)n2CC1 (stereo not given),-18%
Cc1nc(CCNC(=O)Cc2ccsc2)no1,i
Cc1cc(N2CCN(C)CC2)nc2ccc(NC(=O)c3ccc(C(C)(C)C)cc3)cc12,6.3µM*
CC(C)C[C@@H]1N[C@H](C(=O)NCCN2CCOCC2)Cc2cn(Cc3ccccn3)c3cccc1c23,i
O=C(NCc1ccco1)C1COC2(CCN(C(=O)c3ccc(F)cc3)CC2)N1C(=O)c1ccccc1 (stereo not given),-24%
COc1ccc(-n2ncc(C(=O)Nc3ccc4c(c3)OCO4)c2C2CCN(C(=O)OC(C)(C)C)CC2)cc1,6.3µM*
Cc1ccc(NC(=O)N2CC(c3nnc(-c4ccncc4)o3)C3(CCOCC3)C2)cc1 (stereo not given),-1%
CC(=O)Nc1ccc(C)cc1S(=O)(=O)NCCn1c(C)cnc1C1CCC1,-11%
SMILES,Pf Dd2 growth
CC1(C)[C@H]2CC[C@@H](CNC(=O)c3ccc(C(F)(F)F)cc3)[C@@H]1C2,10µM*
CN1C(=O)c2ccccc2Sc2ccc(NC(=O)Nc3ccccc3F)cc21,-14%
COc1cccc(CNC[C@H]2O[C@H](Cc3cc(-c4ccccc4)on3)CC[C@@H]2O)c1,2.5µM*
CCc1ccccc1N(C)C(=O)C1CCCN(c2ncnc3c2nc2n3CCCCC2)C1 (stereo not given),7.9µM*
CCOc1cc(-c2nc(C3CC(=O)N(c4ccc(F)cc4)C3)no2)cc(OCC)c1OCC (stereo not given),i
CCn1nccc1C(=O)NCCC1CCN(C(=O)Nc2cccc(C)c2)CC1,-14%
CN1CCCCCCN(S(=O)(=O)c2cccc(F)c2)CCC1=O,-8%
COc1ccc(NC(=O)C2CCN(S(=O)(=O)c3cc(-c4noc(C)n4)ccc3C)CC2)cc1,6.3µM*
C[C@H](O)c1onc(-c2ccc(Cl)cc2)c1C(=O)NC1CC1,-14%[44.1 µM]
COc1ccc(CN2C[C@@H](F)[C@@H](OCc3nc4ccncc4[nH]3)C2)cn1,-15%[44.1 µM]
O=C(c1ccc[nH]c1=O)N1C[C@@H](COCC2CC2)[C@H](c2ccccn2)C1,3%
Cc1ccc(C)c(C(=O)N2CCC(C3CCNC3)CC2)c1 (stereo not given),9%
CCC(=O)Nc1ccc2nc(SCCOc3cccc(C)c3)sc2c1,i
CCc1ccc(NC(=O)Cn2c(N(C)Cc3ccccc3)nc(C)cc2=O)cc1,i
CCOC(=O)c1c(NC(=O)CS(=O)(=O)c2ccc(Cl)cc2)sc2c1CCCC2,i
Cc1ccc(F)c(OCC(=O)c2ccc3c(c2)N(CCCC(=O)NC2CC2)C(=O)CO3)c1,-14%
CN(C)C[C@@H]1CN(S(C)(=O)=O)C[C@H]1NC(=O)CN1CCOCC1,56%
COc1ccc(-c2noc(-c3cccn3CC(=O)N3CCN(c4ccc(F)cc4)CC3)n2)cc1F,-8%
COCCN1C(=O)c2cccn2CC1CNS(=O)(=O)c1ccccc1 (stereo not given),-16%
CC(C)c1ccc(NC(=O)N[C@H]2CO[C@H]3[C@@H]2OC[C@H]3OC(=O)Nc2cccc(C(F)(F)F)c2)cc1,i
COc1ccc2[nH]c3c(c2c1)CCNC31CCN(C(=O)Cc2ccncc2)CC1,i
c1ccc(CNC[C@H]2Cn3c(-c4ccc5c(c4)OCCO5)cnc3CO2)cc1,11µM*
O=C1N(c2ccccc2)C[C@H]2CN(Cc3ccccc3)CCN12,-8%[44.1 µM]
Cc1nc(N2CCC(NC(=O)C3CCCCC3)CC2)cc(C(F)(F)F)n1,-27%
CCC(=O)N1CCc2c(C(=O)NCc3cc(C)ccc3C)cccc21,11µM*
SMILES,Pf Dd2 growth
COc1cccc(OCc2cc(C(=O)N3CCCCC3c3cccnc3)n[nH]2)c1 (stereo not given),i
COCCN1CCN(C[C@@H]2C=C(C)[C@H](Cc3nnc(C)o3)C[C@H]2C(C)C)CC1,-13%[44.1 µM]
COc1cccc(C(=O)NC(C(=O)NCC(C)C)C2CCN(C(=O)c3ccc(F)cc3)CC2)c1 (stereo not given),-2%
COc1ccc(CN2C[C@@H](C(N)=O)[C@H](c3nc(C)no3)C2)c(Cl)c1OC,-3%
CCn1nc(C(=O)N2C[C@@H](CN3CCN(C)CC3)[C@@H](CO)C2)cc1C,2%
CC(=O)N1CCC([C@@H]2CN(Cc3ccc(C#N)cc3)C[C@H]2CO)CC1,-8%
COc1ncc(CN2CCc3c(n(Cc4cccnc4)n(-c4ccccc4)c3=O)C2)cn1,39%[44.1 µM]
CN(Cc1ccccc1CN1CCCC1)c1nccc(-c2ccccn2)n1,3.5µM*
CC1=C(C(=O)Nc2ccccc2)C(c2cc(Br)ccc2F)n2ncc(C(=O)Nc3ccccc3)c2N1 (stereo not given),1.1µM*
COc1cccc(S(=O)(=O)N2CCC3(CC2)CNC(C(=O)O)C3)c1 (stereo not given),-8%
Fc1ccccc1-c1noc(-c2nc(-c3ccccc3F)no2)n1,-1%
COc1ccccc1CCN1CCCC(CN(C)C(=O)Nc2ccccc2)C1 (stereo not given),2.2µM*
COCCn1cc(CN2CCN(c3ccccn3)CC2)ccc1=O,5%
Cc1ccc(C(=O)N2CC(C(=O)NC3CCCCC3)C3(CCOCC3)C2)cc1 (stereo not given),-18%
CCOC(=O)C1CCN(C(=O)C2CCc3nc(N4CCN(C(C)=O)CC4)sc3C2)CC1 (stereo not given),i
